# Most compounds without a hit are left out; they make up all but 10% or so of the library.
# ROMK mod – modulators of human ROMK potassium channel. P48048. 2% of 130,000 active. B-score at 10 µM. Tet-inducible ROMK, thallium flux fluorescence; actives lie on both sides. AID 1918;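 active means signal ratio slope over the read window, or its plate-corrected B-score, at least 3 SD from the plate mean, either direction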;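 further: B-score of the F/F0 ratio slope over 7 to 12 s after thallium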
# Target sequence (P48048 whole entry, looked up): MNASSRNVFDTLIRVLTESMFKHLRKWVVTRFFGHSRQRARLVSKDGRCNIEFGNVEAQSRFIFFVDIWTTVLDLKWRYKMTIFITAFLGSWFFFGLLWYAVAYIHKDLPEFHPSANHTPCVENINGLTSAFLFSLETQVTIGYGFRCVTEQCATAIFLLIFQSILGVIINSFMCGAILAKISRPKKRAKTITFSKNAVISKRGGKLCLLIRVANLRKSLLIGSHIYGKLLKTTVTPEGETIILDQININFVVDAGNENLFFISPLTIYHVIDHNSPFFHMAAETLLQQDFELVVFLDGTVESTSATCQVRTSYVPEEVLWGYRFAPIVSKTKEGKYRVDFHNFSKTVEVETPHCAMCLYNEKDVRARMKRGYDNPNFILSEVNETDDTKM
# PTEN del growth – growth suppressors of cells with PTEN tumor suppressor deletion; HCT116 PTEN-null viability, CellTiter-Glo, 60 h; hits give low values; viability, % at 10 µM; 1.2% of 140,000 active; AID 827;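 active means viability at or below a set limit, 4 SD under the median of all tested compounds, cut at about 3.7% in these data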;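 further: PTEN knockout HCT116 line with beta catenin targeted HCT116 as companion control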
# bCat KO growth – beta-catenin-lacking colon tumor cell growth suppression; HCT116 beta-catenin knockout viability, CellTiter-Glo, 60 h; hits give low values; viability, % at 10 µM; 1.5% of 140,000 active; AID 818;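 active means viability at or under a set limit, the compound median less 4 SD, cut at about 6% in these data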
# L major viab – reduces viability of Leishmania major promastigotes; resazurin fluorescence viability; inhibition, % at 10 µM; 9% of 200,000 active; AID 1063; in the data active means inhibition above about 50%;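 further: promastigotes grown with compound for 44 hours at 28 °C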
# p97 inhibitor – blocks human p97 ATPase activity; P55072; recombinant p97 ATPase, Kinase-Glo ATP luminescence, 3 h; inhibition, % at 8 µM; 0.42% of 220,000 active; AID 1481; in the data active means inhibition above about 15%
# INS promoter inh – TRM-6 insulin promoter activity inhibition; inhibition, % at 2 µM; 0.9% of 130,000 active; AID 1273; TRM-6 cells (human fetal islet line), insulin promoter-eGFP reporter, imaging; reporter expression induced with tamoxifen;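 active means inhibition above the mean plus 3 SD, with well images judged a real hit on visual review, cut at about 60% in these data, passing the limit was not always enough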
# A number is an active result; - = inactive; . = no result given.
SMILES,ROMK mod,PTEN del growth,bCat KO growth,L major viab,p97 inhibitor,INS promoter inh
Cn1c(SCCC#N)nnc1-c1ccccc1F,-,.,.,-,-,.
Cc1cnc(NC(=O)c2cc3ccccc3o2)s1,-,.,.,-,-,.
CC1Cc2ccccc2N1CC(=O)NC(=O)NC1CCCC1 (stereo unspecified),-,.,.,98,-,.
CCCC(=O)N1CCN(c2ccc(NC(=O)c3ccc([N+](=O)[O-])o3)cc2)CC1,.,.,.,100.5,-,.
S=C(NCc1cccs1)NCC1CCCO1 (stereo unspecified),-,.,.,-,-,-
CSc1cccc(NC(=O)C2CCN(S(=O)(=O)c3ccc(F)cc3)CC2)c1,.,-,-,-,-,-
O=c1c(C(c2ccccc2)c2c(O)sc3ccccc3c2=O)c(O)sc2ccccc12,.,-,-,-,-,80
O=C(NNc1cccc(Cl)c1)c1cccnc1Cl,-,-,-,88,-,-
O=S(=O)(c1ccc2c(c1)OCCO2)N1CCC(n2nnc3cc(F)ccc32)CC1,.,-,-,-,-,-
c1ccc(-c2ccccc2OCCOCCN2CCCCC2)cc1,.,-,-,72,-,-
COc1ccc2c(c1)sc(=N)n2C,-,.,.,101,-,-
Cc1cc2c(N=NC(=O)C3CC3c3ccccc3)c(O)[nH]c2cc1Br (stereo unspecified),-,-,-,-,-,-
CSc1ccc(CN(C)Cc2nc3ccccc3c(=O)[nH]2)cc1,.,.,.,.,-,.
CCCCN(C)C(=S)Nc1ccsc1C(=O)OC,-,.,.,-,-,.
O=C(CCCn1c(=O)oc2ccccc21)NC1CCCCCC1,-,.,.,-,-,.
COc1ccc(NC(=O)CN2CCN(c3ccc(F)cc3)CC2)cc1Cl,.,-,-,-,-,-
COc1ccccc1N=Nc1nc(-c2ccccc2)c(-c2ccccc2)[nH]1,-,-,-,67,-,-
Cc1cccc(N(CC(=O)Nc2cccnc2)S(C)(=O)=O)c1,.,.,.,.,-,.
COC(=O)c1ccc(SCC(=O)NC2CCCC2)c([N+](=O)[O-])c1,-,-,-,60,-,-
CCC(C)(C)n1nnnc1C(c1ccccc1)N1CCc2ccccc2C1 (stereo unspecified),.,-,-,77,-,-
Clc1cccc(Oc2ncc(CN3CCOCC3)s2)c1,.,-,-,61.8,-,-
Cc1ccc(C2C(C=Nc3c(C)n(C)n(-c4ccccc4)c3=O)=C(c3ccccc3)Oc3ccccc32)cc1 (stereo unspecified),.,-,-,56,-,-
O=C1C(NS(=O)(=O)c2ccccc2)=C(N2CCN(c3ccc(F)cc3)CC2)C(=O)c2ccccc21,.,.,.,.,-,.
OCCC1CN(C/C(Cl)=C/c2ccccc2)CCN1C1CCCC1 (stereo unspecified),-,.,.,89,-,.
Cc1ccc(-c2cnc(SCC(=O)N3CCCc4ccccc43)n2C)cc1,.,-,-,-,-,-
SMILES,ROMK mod,PTEN del growth,bCat KO growth,L major viab,p97 inhibitor,INS promoter inh
NC(=O)c1c(NC(=O)Cn2cnc([N+](=O)[O-])n2)sc2c1CCCC2,.,.,.,.,-,.
Cn1c(=O)c(=O)n(C)c2cc(S(=O)(=O)N3CCN(c4ccc(F)cc4)CC3)ccc21,-,-,-,-,-,-
COc1ccc(OC)c(S(=O)(=O)Nc2cc(Cl)cc(Cl)c2)c1,-,-,-,-,-,-
COc1ccc2nc(N/C(N)=N/S(C)(=O)=O)nc(C)c2c1,.,.,.,.,-,.
Cc1ccc(N2NC(=O)/C(=C/c3ccc(-c4ccc(Cl)c(C(=O)O)c4)o3)C2=O)cc1C,.,.,.,-,-,.
O=C(Cn1cc2c(n1)CCCCC2)Nc1ccccc1Br,-,.,.,.,-,.
COc1ccc(N2CCN(C(CNC(=O)c3ccc4c(c3)OCO4)c3cccnc3)CC2)cc1 (stereo unspecified),-,-,-,90,-,-
CC(CNCC1CCCO1)COc1cccc2ccccc12 (stereo unspecified),.,-,-,80,-,-
CCCCOC(=O)CCN1C(=O)/C(=C2\SC(=S)N(CCC(=O)OCCCC)C2=O)SC1=S,.,-,-,66,-,.
Cc1cc(N2CCN(S(=O)(=O)c3ccc4ccccc4c3)CC2)n2ncnc2n1,-,.,.,-,-,.
Cc1cc2[nH]c(=O)c3ccccc3n2n1,.,-,-,-,-,83
CNCCCC1Sc2ccccc2Oc2ccccc21 (stereo unspecified),-3.68,-,-,100.4,-,-
Cc1ccccc1NC(=O)COC(=O)/C=C/c1cccc(C(F)(F)F)c1,-,-,-,-,-,-
COC(=O)c1ccc(NC(=O)CSC2=NC(=O)C(c3ccccc3)C(=O)N2)cc1 (stereo unspecified),-,-,-,53,-,-
Cc1ccc(-c2noc(CN(C(=O)C34CC5CC(CC(C5)C3)C4)C(C)C)n2)cc1,-,-,-,-,-,-
COc1cccc(N2CCN(C(=O)CSc3ccc(F)cc3)CC2)c1,-,.,.,-,-,-
COc1ccc(-c2cc(C(F)(F)F)n3ncc(C(=O)N4CCCCC4c4cccnc4)c3n2)cc1 (stereo unspecified),-,.,.,98,-,-
Cc1ccc(S(=O)(=O)NCCC(=O)OCC(=O)Nc2cccc(S(=O)(=O)NC3=NCCCCC3)c2)cc1,-,.,.,-,-,-
Cc1cc2nc(-c3ccc(SCC(=O)NC(C)C)nc3)[nH]c2cc1C,-,.,.,-,-,-
COc1ccc(N2CCN(Cc3nc(N)nc(Nc4ccc(C)c(Cl)c4)n3)CC2)cc1,.,1.4,0.8,-,-,.
C/C(=N\Nc1nc2ccccc2[nH]1)c1ccc2c(c1)OCCO2,-,.,.,100,-,.
OC1(c2cccc(C(F)(F)F)c2)CCN(c2ncnc3c2[nH]c2ccccc23)CC1,-,1.3,1.2,98,-,.
O=C(c1ccccc1)N1CCN(Cc2cccc(Oc3ccccc3)c2)CC1,-,-,-,-,-,-
COc1ccc(NC(=O)CSc2n[nH]c(N)n2)c([N+](=O)[O-])c1,-,-,-,-,-,.
CC(C)=C1SC(N2CCN(c3ccc(Cl)cc3)CC2)=NC1=O,.,.,.,-,-,71.4
SMILES,ROMK mod,PTEN del growth,bCat KO growth,L major viab,p97 inhibitor,INS promoter inh
Cc1ccc(NC(=S)N2CCC(N(C)CC3CCCO3)CC2)cc1C (stereo unspecified),.,.,.,87,-,-
CC1=C(C(=O)Nc2ccccc2C(F)(F)F)C(c2sccc2C)NC(=S)N1 (stereo unspecified),-,.,.,-,-,.
CC(C(=O)Nc1cc([N+](=O)[O-])ccc1Cl)N1CCN(c2ccc(O)cc2)CC1 (stereo unspecified),-,-,-,-,-,72
C=CCn1c(SCC(=O)c2[nH]c(C)c(C(=O)OCC)c2C)nc2scc(-c3ccc(OC)cc3)c2c1=O,-,1.6,1.7,-,-,-
O=S(=O)(c1cccc(NC(=S)Nc2ccc(Br)cc2Cl)c1)N1CCOCC1,.,-,-,51.8,-,-
C=CCN(CC=C)C(=O)c1ccc(OC2CCN(S(=O)(=O)N(C)C)CC2)cc1,-,.,.,-,-,.
O=C(OCCNC(=O)c1ccc2ccccc2n1)c1ccc(F)cc1,.,-,-,-,-,-
CCOc1ccc(C(=O)Nc2sc3c(c2C(=O)OC)CC(C)(C)NC3(C)C)cc1,.,.,.,93.9,-,.
Cc1cc(C=NCCCO)c(C)n1-c1cc(Cl)ccc1Cl,.,.,.,-,-,-
CCCn1c(SCC(=O)OCc2ccccc2)nc2c1c(=O)n(C)c(=O)n2C,-,-,-,-,-,.
O=[N+]([O-])c1ccc(O)c(/C=N/Nc2ccccn2)c1,.,-,-,89,-,.
COC(=O)c1ccccc1NC(=O)CCc1ccccc1,-,-,-,-,-,-

# Source: PubChem (several laboratories)
